AMA1-RON2 inh = disrupts binding of P. falciparum AMA1 to RON2; AlphaScreen AMA1-biotinylated RON2 peptide binding; Potency, µM (titrated, usually from 58.2 µM), inactives show at the top dose activity change, negative = inhibition, most hits filed as inhibitors; 360,000 tested, 0.2% active; AID 720542;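 also: potency is read from the fitted curve at half-maximal effect; 0% = vehicle wells and -100% = peptide control; nearly all actives have a fitted effect of over 45% in size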
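AMA1 (3D7) with his tag at 25 nM final met compounds first, then biotinylated RON2 peptide at 25 nM; detection used donor plus acceptor beads, 10 µg/mL apiece, read by AlphaScreen after 30 min at room temperature.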
Cycloheximide cs = counter-screen for Shiga toxin inhibitors: cycloheximide protein synthesis inhibition; max response, %; 300,000 tested, 12% active; cell reporter, cycloheximide protein synthesis inhibition counterscreen; AID 2314; in the data active = max response mostly above about 13%, no sharp cut-off; inactive = mostly below about 14%; also: read at 38.3 µM for the half of the compounds with a filed dose; 0% is about no effect
HCV inhibitor = blocks hepatitis C virus; Huh7.5.1 HCVcc-Cre infection, luciferase reporter, 44 h; Potency, µM (highest dose often 41.8 µM), without a hit: at the top dose activity change, negative = inhibition, hits mostly inhibitors; 340,000 tested, 3.4% active; also: potency is read from the fitted curve at half-maximal effect; % is scaled to controls: 0 for no effect and ±100 for the full control effect
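Infectious HCVcc-Cre (~0.5 moi) was added to cells just after compound, with cells seeded 4 h earlier at 1,000 per well. Luciferase activity after 44 h culture reported infection; substrate was incubated 15 min at room temperature before reading.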
Pf growth 48h = P. falciparum growth inhibition at 48 hours (one generation); P. falciparum luciferase growth in erythrocytes, 48 h; Potency, µM (highest dose often 28.7 µM), without a hit: at the top dose activity change, negative = inhibition, most hits filed as inhibitors; 310,000 tested, 5.9% active; also: potency is read from the fitted curve at half-maximal effect; % is scaled to controls: 0 for no effect and ±100 for the full control effect
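Firefly luciferase activity from engineered P. falciparum reports growth; inhibitors lower the luminescent signal. Cultures contained 2% hematocrit erythrocytes at 0.1% final parasitemia.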
Shiga inhibitor = Shiga toxin inhibition; inhibition, % at 38.7 µM; Vero cells, Shiga toxin protein synthesis inhibition reporter; 290,000 tested, 9.2% active; in the data active = inhibition mostly above about 28%, no sharp cut-off; inactive = mostly below about 43%; also: 0% is about no effect
Pf growth 96h = inhibits malaria parasite growth, 96 h. P. falciparum luciferase reporter growth, 96 h. Potency, µM (top dose mostly 28.7 µM), without a hit: at the top dose activity change, negative = inhibition, actives largely listed as inhibitors. 320,000 tested, 6.9% active. AID 504834; also: potency is read from the fitted curve at half-maximal effect; % is scaled to controls: 0 for no effect and ±100 for the full control effect
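96 h incubation, 37 C, 5% CO2, of luciferase-reporter P. falciparum-infected RBCs (2% hematocrit, 0.05% parasitemia final) with test compounds; endpoint luminescence.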
* hit, by the source's call; ? = inconclusive; . = no result given. The list is not random: actives were taken first. Their share in the collection is about 21%. Unless noted, calls follow the shape of the dose curve; as a rule, active = well fitted curve in the direction sought with a large enough effect; inconclusive = small, poorly fitted or top-dose-only effect, or another doubt; inactive = no such curve, though single readings can be large; an effect the other way counts as inactive or inconclusive.

SMILES	AMA1-RON2 inh	Cycloheximide cs	HCV inhibitor	Pf growth 48h	Shiga inhibitor	Pf growth 96h
Cc1c(CCO)c(=O)[nH]n1S(=O)(=O)c1ccc(F)cc1	-2%	-3	12%	5%	15	44%
CCn1c(=O)c(CCC(=O)NCCN2CCOCC2)c(C)c2c(C)nn(-c3cccc(C)c3)c21	9%	8	-24%	?	-5	?
C/C=C(/C)C(=O)O[C@H]1CC(C)=CC(=O)[C@@]2(C)CC[C@@](O)(C(C)C)[C@H]12	.	-5	.	.	-6	.
COc1ccc(S(=O)(=O)Nc2ccc(-c3ccc4nncn4n3)cc2)c(OC)c1	-5%	.	6%	?	.	?
FC(F)(F)c1ccc(Cl)c(NC(=S)N/N=C/c2ccccc2Cl)c1	85%	-5	4%	?	-5	1.5µM*
O/N=C\c1ccc2noc(-c3ccc(Cl)cc3)c2c1	6%	17	6%	24%	2	114%
Cc1ccc(/C(N)=N/OC(=O)COc2cccc3ccccc23)cc1	32%	.	.	.	.	.
CCOc1ccc(S(=O)(=O)c2ccc(C)cc2)c2c1no[n+]2[O-]	16%	.	.	.	.	.
Cc1ccc(C(=O)N2CC3(C(C)C)CN(C(=O)c4ccc(C)cc4)CC(C(C)C)(C2)C3=O)cc1	0%	-3	-3%	.	-5	9.3µM*
Cc1cc(C(=O)OCC(=O)c2ccc3c(c2)OCCO3)c(C)o1	-11%	37*	-15%	117%	114*	-28%
CCOC(=O)c1c(C)[nH]c(C)c1C(=O)CSc1nc2ccccc2c(=O)n1-c1ccc(Cl)cc1	-14%	-2	?	?	-3	9.3µM*
Cc1ccccc1OCC(=O)NC1=NCCS1	44%	29*	-13%	.	32*	81%
O=c1[nH]c(=S)n(C2CC2)c(O)c1C=NCc1cccnc1	-1%	-2	5%	1%	6	12%
O=C(Nc1nc(-c2ccccc2)ns1)c1cccs1	-2%	28*	-13%	67%	68*	.
CCCCN(CC)CCCNC(=O)c1ccc(CS(=O)(=O)c2ccccc2C)o1	2%	-2	15%	27%	-3	-1%
O=C(CCNC(=O)c1ccc(Br)cc1)Nc1nc2ccccc2[nH]1	-7%	.	4%	-8%	.	22%
COc1ccc(N2CCN(c3ccc4nnc(CCC(=O)Nc5ccc(C)cc5)n4n3)CC2)cc1	-4%	-3	0%	?	-2	?
O=C(Nc1ccc2c(c1)[C@@H]1C[C@@H](CC(=O)N3CCOCC3)O[C@@H](CO)[C@@H]1O2)NC1CCCC1	-6%	.	.	.	.	.
O=C(Nc1ccc(Oc2cccc(C(F)(F)F)c2)nc1)c1cccs1	5%	4	?	1.7µM*	7	?
Clc1ccsc1-c1csc(-c2cccnc2)n1	4%	33*	14µM*	.	35	?
COc1ccc(CCC(=O)NCCS(=O)(=O)N2CCN(c3ccc(OC)cc3)CC2)cc1	-3%	-3	?	7%	17	0%
COc1ccc(C(=O)/C=C/c2ccc(O)cc2)cc1	-18%	37*	-27%	-42%	87*	9%
OC[C@@H](O)[C@@H](O[C@H]1O[C@H](CO)[C@@H](O)[C@H](O)[C@H]1O)[C@H](O)[C@@H](O)CO	6%	-11	18%	.	-11	.
O=C(COc1ccc(Cl)cc1Cl)Nc1cccnc1	9%	45*	-1%	76%	86*	20%
Cc1cc(OC(=O)c2cccs2)ccc1C(C)C	25%	20	19%	.	20	?
CCN(Cc1ccccc1)S(=O)(=O)c1ccc(C(=O)N(CCCN(C)C)c2nc3cc4c(cc3s2)OCO4)cc1	-22%	-1	?	?	-5	?

Assay outcomes from PubChem BioAssay.
